gsp agonist: agonists of gsp mutant (McCune-Albright syndrome); gsp mutant cells, cAMP HTRF, 30 min; 340,000 compounds, 0.13% hits; Potency, µM (titrated, usually from 76.9 µM), inactives show at the highest dose activation (cAMP increase), most hits filed as activators; active = well fitted activation curve with a large enough effect; inconclusive = small, poorly fitted or top-dose-only effect, or another doubt; inactive = no such curve, though single readings can be large or run the other way; cell line not stated here;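 note: phosphodiesterase inhibitor Ro 20-1724 added with compounds to block cAMP breakdown; potency is the fitted concentration of half-maximal effect; nearly all actives have a fitted effect of over 60% in size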
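Cells in DMEM/10% FBS with G418 were pretreated with compounds in DMSO plus […] (300 uM stock) for 30 min at 37C. cAMP was measured by HTRF (cAMP-d2 plus anti-cAMP antibody-K) after 30 min at room temperature.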
gsp antagonist: gsp mutant antagonism | gsp-mutant cells, cAMP HTRF, 30 min | Potency, µM (titrated, usually from 76.9 µM), without a hit: at the highest dose activity change, negative = inhibition, usual class: inhibitors | 340,000 compounds, 0.4% hits; calls by dose curve; cell line not stated here;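 note: intracellular cAMP measured with PDE inhibitor Ro 20-1724 present during compound exposure; potency is the fitted concentration of half-maximal effect; % is set by controls: 0 for no effect and ±100 for the full control effect; nearly all actives have a fitted effect of over 65% in size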
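Cells, 2000/well, grown 16–24 h in DMEM 10% FBS with 0.5 mg/ml G418, then compounds plus […] (300 uM addition stock), 30 min at 37C. cAMP read by HTRF (cAMP-d2 and anti-cAMP antibody-K in lysis buffer) after 30 min RT.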
RXFP1 antagonist: RXFP1 (human) relaxin receptor antagonism | HEK293-RXFP1, relaxin-stimulated cAMP HTRF, 30 min; active compounds read low | activity change, negative = inhibition, % at 57.5 µM | 350,000 compounds, 0.59% hits;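 active = activity change of -60% or lower, but not beyond a set lower limit; inconclusive = change between -60% and -40%, or beyond the set limit; inactive = change above -40%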; note: % is set by controls: 0 for no effect and ±100 for the full control effect
Target sequence (Q9HBX9 whole entry, looked up): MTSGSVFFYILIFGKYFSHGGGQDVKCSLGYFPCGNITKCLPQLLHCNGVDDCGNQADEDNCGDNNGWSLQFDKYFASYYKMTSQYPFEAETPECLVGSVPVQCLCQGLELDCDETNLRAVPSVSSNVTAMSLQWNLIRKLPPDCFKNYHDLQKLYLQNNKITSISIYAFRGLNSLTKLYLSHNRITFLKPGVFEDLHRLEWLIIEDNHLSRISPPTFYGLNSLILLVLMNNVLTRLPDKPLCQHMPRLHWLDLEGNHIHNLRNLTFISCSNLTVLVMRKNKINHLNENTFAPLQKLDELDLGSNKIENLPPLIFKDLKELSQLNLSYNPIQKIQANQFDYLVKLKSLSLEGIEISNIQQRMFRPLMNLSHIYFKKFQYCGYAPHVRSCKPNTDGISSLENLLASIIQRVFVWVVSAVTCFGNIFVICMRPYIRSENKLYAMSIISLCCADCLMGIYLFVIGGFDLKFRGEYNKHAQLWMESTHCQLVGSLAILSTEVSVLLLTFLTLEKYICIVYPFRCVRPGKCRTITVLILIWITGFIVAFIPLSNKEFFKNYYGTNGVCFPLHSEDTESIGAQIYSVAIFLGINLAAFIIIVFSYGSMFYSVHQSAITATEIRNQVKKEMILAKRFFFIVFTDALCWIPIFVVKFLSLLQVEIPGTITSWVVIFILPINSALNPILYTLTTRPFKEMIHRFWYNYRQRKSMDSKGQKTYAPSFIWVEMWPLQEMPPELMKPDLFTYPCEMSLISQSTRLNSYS
RXFP1 ag: RXFP1 (human) receptor agonism; HEK293T-RXFP1 cAMP TR-FRET, 30 min; response scale: percent of porcine relaxin response, buffer zero; Potency, µM (top dose mostly 57.5 µM), without a hit: top-dose activation, most hits filed as activators; 370,000 compounds, 0.3% hits; active = well fitted activation curve with a large enough effect; inconclusive = small, poorly fitted or top-dose-only effect; note: potency is the fitted concentration of half-maximal effect; % is set by controls: 0 for no effect and ±100 for the full control effect; nearly all actives have a fitted effect of over 60% in size
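cAMP rise read by TR-FRET after 30 min, 37C compound exposure (up to 58 uM) in RXFP1-transfected HEK293 cells with Ro 20174 present. EC50 from Hill-equation fits, with 29 nM porcine relaxin as 100% and buffer as basal.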
* hit, by the source's call; u = inconclusive; x = not tested or not shown; + = active, no number; [ ] = another dose, or the depositor's remark. A selection: hits, their analogues and other compounds. The true share with any hit is near 0.9%.

SMILES | gsp agonist | gsp antagonist | RXFP1 antagonist | RXFP1 ag
COc1ccc(CN(C(=O)Nc2ccccc2)c2ccccn2)cc1OC | x | x | x | 3%
O=C(NCCCN1CCN(c2ccc(F)cc2)CC1)c1sc2ncccc2c1-n1cccc1 | x | x | -15 | 0%
CCOc1cc(/C=N/NC(=O)c2ccccc2OCc2ccc(F)cc2)ccc1O | u | 35µM* | 5 | -3%
CCC1(c2ccccc2)SCC(c2ccccc2)=NC1=O (stereo unspecified) | 3% | -15% | -62* | x
COc1ccc(CNC(=O)CCc2nnc3ccc(N4CCC5(CC4)OCCO5)nn23)cc1 | 0% | 6% | 14 | u
Cc1ccc(C(C2C(=O)CC(C)(C)CC2=O)C2C(=O)CC(C)(C)CC2=O)s1 | -29% | -13% | -68* | -2%
CC1CCCCC1NC(=O)CCn1c(=S)[nH]c2ccccc2c1=O (stereo unspecified) | -1% | x | -13 | x
Cc1ccc(C)c(NS(=O)(=O)c2ccc3c4c(cccc24)C(=O)N3)c1 | x | x | -79* | 0%
CC(=O)N(C1=C(Cl)C(=O)c2ccccc2C1=O)C1CCCCC1 | 28%[15.4 µM] | u | -99* | -3%
O=C(c1ccccc1F)N1c2nc(-c3ccco3)nn2C2(CCCCC2)[C@@H]2CCCC[C@@H]21 | x | x | -65* | -1%
Cc1sc2ncnc(SCC(=O)N(C)C3CCS(=O)(=O)C3)c2c1C (stereo unspecified) | 27%[15.4 µM] | 7% | -17 | u
COc1ccc(N2C(=NC(=O)C3CCCCC3)SC3CS(=O)(=O)CC32)cc1OC (stereo unspecified) | 0% | 4% | -28 | 1%
CO[C@@H]1[C@@H](OC)[C@H](C)[C@@](O)(CC(=O)O)O[C@H]1[C@H](C)[C@H]1O[C@@]2(CC[C@@](C)([C@H]3CC[C@@](C)([C@@H]4O[C@@H]([C@H]5O[C@](C)(O)[C@H](C)C[C@@H]5C)C[C@@H]4OC4C[C@H](OC)[C@@H](OC)[C@H](C)O4)O3)O2)C[C@H](O)[C@H]1C (stereo partly specified) | x | x | -66* | x
CCOc1ncccc1C(=O)OCC(=O)N1CCN(S(=O)(=O)c2ccc(Cl)cc2)CC1 | 7.9µM* | -24% | -11 | 2%
COc1ccc(NC(=O)c2nnn(CC(=O)Nc3cccc(C)c3C)c2N)c(OC)c1 | x | x | 2 | 2%
Cc1ccc(N(CC(=O)Nc2cccc(F)c2)S(=O)(=O)c2cccs2)cc1 | x | x | x | 2%
COc1ccc(OC)c(C2C(C(=O)c3cc4ccccc4o3)=C(O)C(=O)N2c2cc(C)on2)c1 (stereo unspecified) | 14µM* | -8% | x | u
CCOC(=O)C/C(C)=N\Nc1nc(-c2ccccc2)cs1 | 7%[15.4 µM] | 8.9µM* | -19 | -2%
O=c1[nH]c2sc3c(c2c2nncn12)CCCC3 | 0% | 35µM* | 4 | 0%
COc1ccccc1CN1CCC(CNC(=O)c2cnn(-c3ccc(Cl)cc3)c2C2CCN(C(=O)OC(C)(C)C)CC2)CC1 | x | x | -61* | 4%
O=C(c1cccc(C(F)(F)F)c1)N1CCc2c([nH]c3ccccc23)C1C(F)(F)F (stereo unspecified) | u | 13% | -92* | 1%
O=C(O)Cn1c(=O)n(Cc2ccc(Br)cc2F)c(=O)c2ccc(Cl)cc21 | x | x | -24 | x
CC(C)(C)c1ccc(OCc2ccc(C(=O)Nc3cccnc3)o2)cc1 | u | u | -64* | -3%
CC(=O)c1sc(C(C)(C)C)cc1NC(=O)CCC(=O)O | 8.9µM* | 14% | 23 | u
O=S(=O)(/N=S1\CC=CCN1S(=O)(=O)c1ccccc1)c1ccccc1 (stereo unspecified) | 26% | 50µM* | -110* | x
SMILES | gsp agonist | gsp antagonist | RXFP1 antagonist | RXFP1 ag
CC(C)Cn1c(N)c(C(=O)COC(=O)c2c(F)cccc2F)c(=O)n(C)c1=O | 19% | -42% | -10 | 1%
Cc1cccc(N2CCN(C(=O)c3ccc(CS(=O)Cc4ccc(Cl)cc4)o3)CC2)c1C (stereo unspecified) | 11% | -25% | -78* | 0%
O=C(Nc1ccc(Cc2ccncc2)cc1)C1CCC(N2C(=O)C3C4C=CC(C5CC45)C3C2=O)CC1 (stereo unspecified) | u | 7.9µM* | -16 | -2%
O=C(COc1ccc2c(c1)oc(=O)c1ccccc12)NCCCN1CCOCC1 | 31% | + | -3 | 2%
COc1cc(/C=N/NC(=O)Cn2cnc3ccccc3c2=O)ccc1O | 1%[15.4 µM] | 3% | -9 | 14%
CC(C)C[C@@H]1[C@H](c2ccccc2)OC(=O)N1CCCN1CCCCCC1 | x | x | -13 | x
COc1ccc2[nH]c3c(N4CCN(Cc5ccc6c(c5)OCO6)CC4)ncnc3c2c1 | 11% | 40µM* | -17 | 2%
COc1cc(-c2nc(S(=O)(=O)c3ccc(Br)cc3)c(N3CCOCC3)o2)cc(OC)c1OC | x | x | 8 | 1%
O=C(N/N=C/c1ccc(-c2ccccc2)o1)c1ccccc1O | u | -13% | -85* | 0%
O=C(CN1CCN(Cc2ccc3c(c2)OCO3)CC1)Nc1cc(S(=O)(=O)N2CCCC2)ccc1Cl | -17%[15.4 µM] | -7% | -7 | 4%
CC(C)N(Cc1ccccc1)C(=O)COC(=O)c1cnc(Cl)c(Cl)c1 | 9% | -27% | -72* | x

Screening results (PubChem)
